Laboratory results: publication PMC12820563, “FoxP3 forms a head-to-head dimer in vivo and stabilizes its multimerization on adjacent microsatellites”
In all, about 16,000 sequences were measured (“rpm ratio (pull-down/input)”: median about 0.94, highest 2% from about 1.7 on). This excerpt belongs to a sample that is enriched for the highest values.

The sequences below were run against T1, MBP-FoxP1dN (Mus musculus, UniProt P58462 326-579) (assay: PD-seq (MBP pull-down with sequencing); 20 mM Tris-HCl pH 7.5, 100 mM NaCl, 1.5 mM MgCl2, 0.4 uM protein, 0.1 uM dsDNA library, 30 min, room temperature, amylose pull-down; high values mean tight binding). Details: protein: recombinant; tags: His6-MBP; chain copies: 2; dsDNA, one strand shown.
T1 sequence: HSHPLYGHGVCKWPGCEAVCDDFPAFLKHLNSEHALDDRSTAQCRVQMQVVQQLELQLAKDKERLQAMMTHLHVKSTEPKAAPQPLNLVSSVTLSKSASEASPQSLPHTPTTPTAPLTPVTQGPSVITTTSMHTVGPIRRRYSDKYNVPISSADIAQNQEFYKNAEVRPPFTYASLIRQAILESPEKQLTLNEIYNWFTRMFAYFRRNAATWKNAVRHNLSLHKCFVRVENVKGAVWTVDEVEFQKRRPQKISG
Method in brief: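 In Tris pH 7.5 buffer with NaCl and MgCl2, 0.4 µM His6-MBP-tagged mouse FoxP3 or FoxP1 fragment lacking the N-terminus, from E. coli, met 0.1 µM Klenow-filled double-stranded degenerate DNA library for 30 min at room temperature. Three washes on amylose resin followed capture of the complexes, then proteinase K release of DNA, PCR barcoding and Illumina sequencing. Binding is taken as pooled-replicate reads-per-million enrichment of pull-down relative to input.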
“GATGATTGTTCTCCCAGCTGATGAATTGGTTGTGTCGAGTAAACAAATTTTCCTAATCTTTCTGTTCAAGCGCCATCTAC” was tested, and the binding signal was 1.2 RPM ratio (pull-down/input). “GATGATTGTTCTCCCAGCTGATGAATTTTATTTGTCGAGTAAACAAATTTTCCTAATCTTTCTGTTCAAGCGCCATCTAC” was tested, and the binding signal was 2.45 RPM ratio (pull-down/input). “GATGATTGTTCTCCCAGCTGATGAATTCCTAATATCGAGTAAACAAATTTTCCTAATCTTTCTGTTCAAGCGCCATCTAC” was tested, and the binding signal was 1.07 RPM ratio (pull-down/input). “GATGATTGTTCTCCCAGCTGATGAATTGAATGGCTCGAGTAAACAAATTTTCCTAATCTTTCTGTTCAAGCGCCATCTAC” was tested, and the binding signal was 0.823 RPM ratio (pull-down/input). With “GATGATTGTTCTCCCAGCTGATGAATTTTATACATCGAGTAAACAAATTTTCCTAATCTTTCTGTTCAAGCGCCATCTAC” the binding signal was 1.09 RPM ratio (pull-down/input). With “GATGATTGTTCTCCCAGCTGATGAATTGACTACATCGAGTAAACAAATTTTCCTAATCTTTCTGTTCAAGCGCCATCTAC” the binding signal was 1.22 RPM ratio (pull-down/input). With “GATGATTGTTCTCCCAGCTGATGAATTTGGGTCTTCGAGTAAACAAATTTTCCTAATCTTTCTGTTCAAGCGCCATCTAC” the binding signal was 0.904 RPM ratio (pull-down/input). For “GATGATTGTTCTCCCAGCTGATGAATTCCCTCGGTCGAGTAAACAAATTTTCCTAATCTTTCTGTTCAAGCGCCATCTAC”, the binding signal was 0.759 RPM ratio (pull-down/input). In the case of “GATGATTGTTCTCCCAGCTGATGAATTCTATTGTTCGAGTAAACAAATTTTCCTAATCTTTCTGTTCAAGCGCCATCTAC”, the binding signal is reported as 1.99 RPM ratio (pull-down/input). “GATGATTGTTCTCCCAGCTGATGAATTAGCACCGTCGAGTAAACAAATTTTCCTAATCTTTCTGTTCAAGCGCCATCTAC” was tested, and the binding signal was 0.962 RPM ratio (pull-down/input). For “GATGATTGTTCTCCCAGCTGATGAATTGTTTGATTCGAGTAAACAAATTTTCCTAATCTTTCTGTTCAAGCGCCATCTAC”, the binding signal was 1.33 RPM ratio (pull-down/input). “GATGATTGTTCTCCCAGCTGATGAATTTTATGTATCGAGTAAACAAATTTTCCTAATCTTTCTGTTCAAGCGCCATCTAC” was tested, and the binding signal was 1.71 RPM ratio (pull-down/input). In the case of “GATGATTGTTCTCCCAGCTGATGAATTAATTCCTTCGAGTAAACAAATTTTCCTAATCTTTCTGTTCAAGCGCCATCTAC”, the binding signal is reported as 0.955 RPM ratio (pull-down/input). With “GATGATTGTTCTCCCAGCTGATGAATTGGTAGGCTCGAGTAAACAAATTTTCCTAATCTTTCTGTTCAAGCGCCATCTAC” the binding signal was 0.819 RPM ratio (pull-down/input). In the case of “GATGATTGTTCTCCCAGCTGATGAATTAAACTAATCGAGTAAACAAATTTTCCTAATCTTTCTGTTCAAGCGCCATCTAC”, the binding signal is reported as 1.09 RPM ratio (pull-down/input). In the case of “GATGATTGTTCTCCCAGCTGATGAATTTCCGAGATCGAGTAAACAAATTTTCCTAATCTTTCTGTTCAAGCGCCATCTAC”, the binding signal is reported as 0.797 RPM ratio (pull-down/input). “GATGATTGTTCTCCCAGCTGATGAATTGCTCTTCTCGAGTAAACAAATTTTCCTAATCTTTCTGTTCAAGCGCCATCTAC” was tested, and the binding signal was 0.889 RPM ratio (pull-down/input). For “GATGATTGTTCTCCCAGCTGATGAATTCCCTCCATCGAGTAAACAAATTTTCCTAATCTTTCTGTTCAAGCGCCATCTAC”, the binding signal was 0.855 RPM ratio (pull-down/input). In the case of “GATGATTGTTCTCCCAGCTGATGAATTCCATAAGTCGAGTAAACAAATTTTCCTAATCTTTCTGTTCAAGCGCCATCTAC”, the binding signal is reported as 0.896 RPM ratio (pull-down/input). “GATGATTGTTCTCCCAGCTGATGAATTGCATTCATCGAGTAAACAAATTTTCCTAATCTTTCTGTTCAAGCGCCATCTAC” was tested, and the binding signal was 1.46 RPM ratio (pull-down/input). For “GATGATTGTTCTCCCAGCTGATGAATTGGTGTTATCGAGTAAACAAATTTTCCTAATCTTTCTGTTCAAGCGCCATCTAC”, the binding signal was 1.9 RPM ratio (pull-down/input). With “GATGATTGTTCTCCCAGCTGATGAATTTCTATTGTCGAGTAAACAAATTTTCCTAATCTTTCTGTTCAAGCGCCATCTAC” the binding signal was 1.91 RPM ratio (pull-down/input). For “GATGATTGTTCTCCCAGCTGATGAATTGGTCGCGTCGAGTAAACAAATTTTCCTAATCTTTCTGTTCAAGCGCCATCTAC”, the binding signal was 1.03 RPM ratio (pull-down/input). “GATGATTGTTCTCCCAGCTGATGAATTACCAAAATCGAGTAAACAAATTTTCCTAATCTTTCTGTTCAAGCGCCATCTAC” was tested, and the binding signal was 1.3 RPM ratio (pull-down/input). In the case of “GATGATTGTTCTCCCAGCTGATGAATTAGGTGATTCGAGTAAACAAATTTTCCTAATCTTTCTGTTCAAGCGCCATCTAC”, the binding signal is reported as 1.06 RPM ratio (pull-down/input). In the case of “GATGATTGTTCTCCCAGCTGATGAATTGGTGGTGTCGAGTAAACAAATTTTCCTAATCTTTCTGTTCAAGCGCCATCTAC”, the binding signal is reported as 0.948 RPM ratio (pull-down/input). With “GATGATTGTTCTCCCAGCTGATGAATTTGTTGTCTCGAGTAAACAAATTTTCCTAATCTTTCTGTTCAAGCGCCATCTAC” the binding signal was 2.42 RPM ratio (pull-down/input). In the case of “GATGATTGTTCTCCCAGCTGATGAATTATTTACTTCGAGTAAACAAATTTTCCTAATCTTTCTGTTCAAGCGCCATCTAC”, the binding signal is reported as 2.15 RPM ratio (pull-down/input). “GATGATTGTTCTCCCAGCTGATGAATTGTTGCTGTCGAGTAAACAAATTTTCCTAATCTTTCTGTTCAAGCGCCATCTAC” was tested, and the binding signal was 2 RPM ratio (pull-down/input). In the case of “GATGATTGTTCTCCCAGCTGATGAATTGTATTAATCGAGTAAACAAATTTTCCTAATCTTTCTGTTCAAGCGCCATCTAC”, the binding signal is reported as 1.24 RPM ratio (pull-down/input). “GATGATTGTTCTCCCAGCTGATGAATTTTATTTCTCGAGTAAACAAATTTTCCTAATCTTTCTGTTCAAGCGCCATCTAC” was tested, and the binding signal was 1.16 RPM ratio (pull-down/input). In the case of “GATGATTGTTCTCCCAGCTGATGAATTGTCAACTTCGAGTAAACAAATTTTCCTAATCTTTCTGTTCAAGCGCCATCTAC”, the binding signal is reported as 1.31 RPM ratio (pull-down/input). “GATGATTGTTCTCCCAGCTGATGAATTTTTTGCCTCGAGTAAACAAATTTTCCTAATCTTTCTGTTCAAGCGCCATCTAC” was tested, and the binding signal was 0.956 RPM ratio (pull-down/input). For “GATGATTGTTCTCCCAGCTGATGAATTAGACAGTTCGAGTAAACAAATTTTCCTAATCTTTCTGTTCAAGCGCCATCTAC”, the binding signal was 0.913 RPM ratio (pull-down/input). For “GATGATTGTTCTCCCAGCTGATGAATTCATAAACTCGAGTAAACAAATTTTCCTAATCTTTCTGTTCAAGCGCCATCTAC”, the binding signal was 1.07 RPM ratio (pull-down/input). In the case of “GATGATTGTTCTCCCAGCTGATGAATTGAGATTTTCGAGTAAACAAATTTTCCTAATCTTTCTGTTCAAGCGCCATCTAC”, the binding signal is reported as 0.923 RPM ratio (pull-down/input). With “GATGATTGTTCTCCCAGCTGATGAATTCTAAATATCGAGTAAACAAATTTTCCTAATCTTTCTGTTCAAGCGCCATCTAC” the binding signal was 1.76 RPM ratio (pull-down/input). With “GATGATTGTTCTCCCAGCTGATGAATTATTTACCTCGAGTAAACAAATTTTCCTAATCTTTCTGTTCAAGCGCCATCTAC” the binding signal was 1.86 RPM ratio (pull-down/input). “GATGATTGTTCTCCCAGCTGATGAATTTTGAATATCGAGTAAACAAATTTTCCTAATCTTTCTGTTCAAGCGCCATCTAC” was tested, and the binding signal was 1.07 RPM ratio (pull-down/input). With “GATGATTGTTCTCCCAGCTGATGAATTTATTTGTTCGAGTAAACAAATTTTCCTAATCTTTCTGTTCAAGCGCCATCTAC” the binding signal was 2.15 RPM ratio (pull-down/input). In the case of “GATGATTGTTCTCCCAGCTGATGAATTGTTATATTCGAGTAAACAAATTTTCCTAATCTTTCTGTTCAAGCGCCATCTAC”, the binding signal is reported as 1.57 RPM ratio (pull-down/input). “GATGATTGTTCTCCCAGCTGATGAATTACACAGTTCGAGTAAACAAATTTTCCTAATCTTTCTGTTCAAGCGCCATCTAC” was tested, and the binding signal was 1.18 RPM ratio (pull-down/input). “GATGATTGTTCTCCCAGCTGATGAATTTATGATGTCGAGTAAACAAATTTTCCTAATCTTTCTGTTCAAGCGCCATCTAC” was tested, and the binding signal was 1.51 RPM ratio (pull-down/input). In the case of “GATGATTGTTCTCCCAGCTGATGAATTTTGCTTTTCGAGTAAACAAATTTTCCTAATCTTTCTGTTCAAGCGCCATCTAC”, the binding signal is reported as 1.49 RPM ratio (pull-down/input).
